Test results as given in the supplement of paper PMC13094657.
± gives the standard deviation of the averaged measurements.

Experiments:
MDA-MB-231 [1] = test: cell viability relative to vehicle unstimulated control (fraction); higher = more viable cells; conditions: pre-treatment time: 18 h then 24 h IFNg/TNF
MDA-MB-231 [2] = test: kynurenine production, fold change vs DMSO IFNg/TNF control; higher = more kynurenine produced (less inhibition); conditions: pre-treatment time: 18 h then 24 h IFNg/TNF
Outline: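 In 96-well plates, MDA-MB-231 cells (7 × 10^4/well) were given 24 h to settle, pre-treated for 18 h with each natural product in 0.1% DMSO, and stimulated for 24 h with IFNγ (1 U/ml) and TNF (6.25 ng/ml) at 37°C. Supernatants were processed with trichloroacetic acid and p-dimethylaminobenzaldehyde and read at 492 nm against 0–100 μM standards. In the first screening round, kynurenine production, as fold change over same-plate cytokine-stimulated vehicle wells, was averaged over duplicate plates.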
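Throughout, for cell viability relative to vehicle unstimulated control: viability of the cells left after supernatant collection, read with Deep Blue dye added for 4 h, as absorbance at 570 nm minus 600 nm.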

Compound | cell viability (MDA-MB-231 [1]) | kynurenine production (MDA-MB-231 [2])
C=C1C(=O)O[C@@H]2[C@H]3C(C)=CC[C@@]34O[C@@]4(C)CC[C@@H]12 [Arglabin] (compound dose: 10 uM) | 1.01 ± 0.041 | 0.822 ± 0.039
C=C(C=O)[C@H]1CC[C@H](C)[C@H]1C=O [dolichodial] (compound dose: 10 uM) | 1 ± 0.032 | 0.897 ± 0.018
CC(CCC(OC1OC(CO)C(O)C(O)C1OC1OC(CO)C(O)C(O)C1O)C(C)(C)O)C1CCC2(C)C3CC=C4C(CCC(O)C4(C)C)C3(C)C(O)CC12C (stereo not drawn) [Mogroside II-A] (compound dose: 10 uM) | 1.05 ± 0.069 | 0.693 ± 0.08
C=C1C(=O)O[C@@H]2/C=C(\C)[C@@H](OC(C)=O)C/C=C(\COC(C)=O)C[C@@H](OC(=O)/C(C)=C/CO)[C@@H]12 [Eupalinolide B] (compound dose: 10 uM) | 0.899 ± 0.057 | 0.26 ± 0.0058
O=C(OCC1=C[C@@H](O)[C@@H]2C=CO[C@@H](O[C@@H]3O[C@H](CO)[C@@H](O)[C@H](O)[C@H]3O)[C@H]12)c1ccc(O)cc1 [Agnuside] (compound dose: 10 uM) | 1.08 ± 0.039 | 0.864 ± 0.17
C[C@H]1[C@H](C)CC[C@]2(C(=O)O)CC[C@]3(C)C(=CC[C@@H]4[C@@]5(C)CC[C@H](O)C(C)(C)[C@@H]5CC[C@]43C)[C@H]12 [3-Epiursolic Acid] (compound dose: 10 uM) | 1.02 ± 0.045 | 0.649 ± 0.08
C=C1C(=O)O[C@H]2C[C@@H](C)[C@@H]3[C@@H](OC(C)=O)C[C@H](O)[C@@]3(C)[C@@H](OC(C)=O)[C@H]12 [Britannin] (compound dose: 10 uM) | 1.01 ± 0.043 | 0.268 ± 0.075
CC[C@@H](C(=O)[C@@H](C)[C@@H](O)[C@H](C)CCc1ccc(C)c(O)c1C(=O)O)[C@H]1O[C@](CC)([C@H]2CC[C@](O)(CC)[C@H](C)O2)C[C@@H]1C [Lasalocid (sodium)] (compound dose: 10 uM) | 0.865 ± 0.04 | 0.37 ± 0.0038
COC(=O)C1=CO[C@@H](O[C@@H]2O[C@H](CO)[C@@H](O)[C@H](O)[C@H]2O)[C@@H]2C(COC(C)=O)=C[C@H](O)[C@H]12 [Daphylloside] (compound dose: 10 uM) | 0.999 ± 0.062 | 0.888 ± 0.048
C/C1=C\[C@@H]2[C@H](CC/C(C)=C/CC(=O)/C(C)=C/CC1)C2(C)C [5-ketocasbene/9-ketocasbene] (compound dose: 10 uM) | 1.155 ± 0.0076 | 1.03 ± 0.12
C=C[C@H]1[C@H](O[C@@H]2O[C@H](CO)[C@@H](O)[C@H](O)[C@H]2O)OC=C2C(=O)OCC[C@]21O [Swertiamarin] (compound dose: 10 uM) | 0.9564 ± 0.0069 | 0.912 ± 0.14
C/C=C(/C)C(=O)O[C@H]1C(C)=C[C@]23C(=O)[C@@H](C=C4COC(C)(C)O[C@H]4[C@]12O)[C@H]1[C@@H](C[C@H]3C)C1(C)C [Ingenol-5,20-acetonide-3-O-angelate] (compound dose: 10 uM) | 0.971 ± 0.025 | 0.918 ± 0.23
CC1(C)CC[C@]2(CO)CC[C@]3(C)C(=CC[C@@H]4[C@@]5(C)CC[C@H](O)C(C)(C)[C@@H]5CC[C@]43C)[C@@H]2C1 [Erythrodiol] (compound dose: 10 uM) | 1.08 ± 0.031 | 0.842 ± 0.14
CC12CCC(C1)C(C)(C)C2=O (single isomer, unassigned; (-)) [(-)-Fenchone] (compound dose: 10 uM) | 1.121 ± 0.0077 | 0.955 ± 0.13
COC(=O)C1=CO[C@@H](O)[C@@H]2C(CO)=CC[C@H]12 [Genipin] (compound dose: 10 uM) | 1 ± 0.026 | 0.76 ± 0.052
C/C1=C\CC[C@]23O[C@H]2[C@@H](OC3=O)c2c(C)coc2C1 [Linderane] (compound dose: 10 uM) | 0.985 ± 0.032 | 0.942 ± 0.096
C=C1[C@H](OC(=O)/C=C(\C)CC)C[C@@H](C(C)C)[C@@H]2[C@@H]([C@@H](C)OC(C)=O)C(=O)C[C@@H]12 [Tussilagone] (compound dose: 10 uM) | 1.01 ± 0.034 | 1.0216 ± 0.00014

Compound | cell viability (MDA-MB-231 [1]) | kynurenine production (MDA-MB-231 [2])
CC(=O)OCC1=C[C@H]2[C@@H]3C(C)(C)[C@]3(OC(C)=O)[C@H](OC(C)=O)[C@@H](C)[C@]2(O)[C@@H]2C=C(C)C(=O)[C@@]2(O)C1 [Phorbol 12,13,20-triacetate] (compound dose: 10 uM) | 0.868 ± 0.26 | 0.8 ± 0.1
CC1OC2OC3C(OCC(O)C3O)OC(=O)C34CCC(C)(C)CC3C3=CCC5C6(C)CC(O)C(OC7OC(CO)C(O)C(O)C7OC7OCC(OC(=O)CC(C)(O)CC(=O)OC1C(OC1OCC(O)C(O)C1O)C2O)C(O)C7O)C(C)(CO)C6CCC5(C)C3(C)CC4O (stereo not drawn) [Tubeimoside II] (compound dose: 10 uM) | 0.387 ± 0.0057 | 0.21 ± 0.0034
CC(=O)O[C@]12CCC(C(=O)O)=CC[C@]13CC[C@H]2[C@@](C)(/C=C/C=C(\C)C(=O)O)OC3=O [Pseudolaric Acid C2] (compound dose: 10 uM) | 1.017 ± 0.0098 | 0.728 ± 0.017
CC(C)(O)[C@H]1CC[C@@](C)([C@H]2[C@@H](O)C[C@@]3(C)[C@@H]4C[C@H](O)[C@H]5C(C)(C)[C@@H](O)CC[C@@]56C[C@@]46CC[C@]23C)O1 [Cyclogalegenin] (compound dose: 10 uM) | 0.999 ± 0.043 | 0.854 ± 0.064
CC1=CC23C(=O)C(C=C4COC(C)(C)OC4C2(O)C1O)C1C(CC3C)C1(C)C (stereo not drawn) [Ingenol-5,20-acetonide] (compound dose: 10 uM) | 0.948 ± 0.042 | 1.07 ± 0.082
O=c1ccoc2cc(O)cc(O)c12 [5.7-dihydroxychromone] (compound dose: 10 uM) | 0.9229 ± 0.0012 | 0.868 ± 0.023
CC[C@@H](C(=O)[C@@H](C)[C@@H](O)[C@H](C)CCc1ccc(C)c(O)c1C(=O)O)[C@H]1O[C@](CC)([C@H]2CC[C@](O)(CC)[C@H](C)O2)C[C@@H]1C [Lasalocid] (compound dose: 10 uM) | 0.877 ± 0.017 | 0.509 ± 0.022
CC(CC(=O)C[C@@H](C)[C@H]1CC(=O)[C@@]2(C)C3=C(C(=O)C[C@]12C)[C@@]1(C)CC[C@H](O)C(C)(C)[C@@H]1C[C@@H]3O)C(=O)O (stereo partly drawn) [Ganoderic acid B] (compound dose: 10 uM) | 0.95 ± 0.032 | 0.774 ± 0.18
C=C1C(=O)[C@@]23[C@@H]4OC5O[C@@]2(O)[C@@H](O)[C@@H]2C(C)(C)CC[C@@H](O)[C@]52[C@@H]3CC[C@@H]14 [Ponicidin] (compound dose: 10 uM) | 0.9 ± 0.21 | 0.404 ± 0.15
C[C@H]1O[C@@H](Oc2ccc(COC(=O)CC(O)(CC(=O)OCc3ccc(O[C@@H]4O[C@H](CO)[C@@H](O)[C@H](O)[C@H]4O)cc3)C(=O)Oc3ccc(O[C@H]4O[C@H](CO)[C@@H](O)[C@H](O)[C@H]4O)cc3)cc2)[C@H](O)[C@@H](O)[C@@H]1O (stereo partly drawn) [Parishin] (compound dose: 10 uM) | 0.985 ± 0.054 | 0.792 ± 0.13
CC(CCC(OC1OC(CO)C(O)C(O)C1OC1OC(CO)C(O)C(O)C1O)C(C)(C)O)C1CCC2(C)C3CC=C4C(CCC(OC5OC(COC6OC(CO)C(O)C(O)C6O)C(O)C(O)C5O)C4(C)C)C3(C)C(O)CC12C (stereo not drawn) [Mogroside IV] (compound dose: 10 uM) | 0.996 ± 0.11 | 1.12 ± 0.23
C[C@H](C[C@H](O)[C@H]1OC1(C)C)C1=C2C[C@H](O)[C@H]3[C@@]4(C)CCC(=O)C(C)(C)[C@@H]4CC[C@]3(C)[C@@]2(C)CC1 [Alisol B] (compound dose: 10 uM) | 0.865 ± 0.13 | 1.0307 ± 0.00045
CC1(C)[C@@H](O[C@H]2O[C@H](C(=O)O)[C@@H](O)[C@H](O)[C@H]2O[C@@H]2O[C@H](C(=O)O)[C@@H](O)[C@H](O)[C@H]2O)CC[C@]2(C)[C@H]3C(=O)C=C4[C@@H]5C[C@@](C)(C(=O)O)CC[C@]5(C)CC[C@@]4(C)[C@]3(C)CC[C@@H]12 [Glycyrrhizic acid] (compound dose: 10 uM) | 1.05 ± 0.075 | 0.842 ± 0.057
CC1=CC(=O)[C@@H]2C[C@H]1C2(C)C [Verbenone] (compound dose: 10 uM) | 1.128 ± 0.0013 | 1.25 ± 0.13
CC(C)C1=CC2=CC[C@@H]3[C@](C)(CCC[C@@]3(C)C(=O)O)[C@H]2CC1 [Abietic acid] (compound dose: 10 uM) | 1.08 ± 0.025 | 0.803 ± 0.22
O=C(O)c1cccnc1 [Nicotinic acid] (compound dose: 10 uM) | 0.917 ± 0.043 | 0.945 ± 0.13
C=C1C[C@@]23CC[C@H]4[C@@](C)(CCC[C@@]4(C)C(=O)O[C@@H]4O[C@H](CO)[C@@H](O)[C@H](O)[C@H]4O)[C@@H]2CC[C@]1(O[C@@H]1O[C@H](CO)[C@@H](O)[C@H](O)[C@H]1O[C@@H]1O[C@H](CO)[C@@H](O)[C@H](O)[C@H]1O)C3 [Stevioside] (compound dose: 10 uM) | 1.05 ± 0.015 | 0.959 ± 0.14
